Screens from PubChem BioAssay.
Shown are actives, neighbours in structure and some others; about 3.3% of the full set was active somewhere.
Sm TGR inh: S. mansoni TGR enzyme inhibition. Q962Y6. purified TGR, DTNB reduction, TNB absorbance 405 nm. Potency, µM (doses to about 114 µM), usual class: inhibitors. hit rate 3% among 360,000; also: nearly all actives have a fitted effect of over 60% in size
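TGR 20 nM + NADPH 100 uM (dispensed conc.), cpd preinc 15 min RT; start with NADPH (500 uM addition) then DTNB (15 mM addition). Kinetic TNB absorbance, 405 nm filter. Four-parameter Hill fit across titration.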
AmpC inh detg: inhibitors of E. coli AmpC beta-lactamase with detergent; hit rate 0.041% among 370,000; AmpC hydrolysis of nitrocefin, absorbance 480 nm, 0.01% Triton; Potency, µM (highest dose often 114 µM), most hits filed as inhibitors; also: nearly all actives have a fitted effect of over 25% in size
Target sequence (P00811 whole entry, looked up): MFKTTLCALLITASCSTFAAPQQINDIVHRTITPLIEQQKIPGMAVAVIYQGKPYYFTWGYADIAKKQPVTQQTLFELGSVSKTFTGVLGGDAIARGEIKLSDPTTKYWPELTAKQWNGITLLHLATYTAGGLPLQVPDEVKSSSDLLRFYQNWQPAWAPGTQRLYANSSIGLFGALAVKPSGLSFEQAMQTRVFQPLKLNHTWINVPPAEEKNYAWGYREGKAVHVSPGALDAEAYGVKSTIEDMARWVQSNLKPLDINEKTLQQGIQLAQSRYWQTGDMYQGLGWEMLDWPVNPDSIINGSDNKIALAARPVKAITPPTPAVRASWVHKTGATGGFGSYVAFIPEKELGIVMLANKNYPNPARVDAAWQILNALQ
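AmpC (5.3 nM in the dispensed reagent) in 20 mM phosphate pH 7.0 with 0.01% (detergent screen) or 0.0001% Triton X-100 was preincubated with compounds for 15 min at room temperature. Nitrocefin was then added from an 800 uM solution, and hydrolysis was followed at 480 nm.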
AmpC no deterg: blocks E. coli AmpC beta-lactamase in detergent-free assay | Potency, µM (series often up to 57.1 µM), usual class: inhibitors | hit rate 0.52% among 330,000 | AID 485341 | AmpC nitrocefin hydrolysis, absorbance 480 nm, 0.0001% Triton; also: nearly all actives have a fitted effect of over 20% in size
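AmpC (5.3 nM in the dispensed reagent) in 20 mM phosphate pH 7.0 with 0.01% (detergent screen) or 0.0001% Triton X-100 was preincubated with compounds for 15 min at room temperature. Nitrocefin was then added from an 800 uM solution, and hydrolysis was followed at 480 nm.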
Large screens that a line does not name were inactive. Calls follow the shape of the dose curve; as a rule, active = well fitted curve in the direction sought with a large enough effect; inconclusive = small, poorly fitted or top-dose-only effect, or another doubt; inactive = no such curve, though single readings can be large; an effect the other way counts as inactive or inconclusive.

C/C=C\C=C/C(=O)Nc1cccc(C2=NOC3(C2)C[C@@H](C(N)=O)N(C(=O)C2(C)CC2)C3)c1 (stereo partly drawn)	Sm TGR inh 1.8µM
CCn1c(SCC(=O)N/N=C/c2ccc(C)o2)nnc1-c1ccc(C)cc1	AmpC inh detg inconclusive
Cc1ccc(S(=O)(=O)c2c(C)nn(-c3ccccc3)c2OC(=O)c2ccco2)cc1	Sm TGR inh 35.5µM
CCn1cc(C(=O)NCc2ccccc2OC)c(=O)c2cc(S(=O)(=O)N3CCCCCC3)ccc21	none (no result: AmpC no deterg)
CC(C)N(C(=O)COC(=O)c1ccccc1C(=O)c1ccc(Cl)c([N+](=O)[O-])c1)C(C)C	none
Cc1nc(CS(=O)(=O)c2ccc(Cl)cc2)cc(Sc2ccc(Cl)cc2)n1	AmpC no deterg 4µM
O=C(COc1ccc(F)cc1)N1CCCCCCC1	none
CCOC(=O)c1cc2c(=O)n3ccccc3nc2n(Cc2ccco2)c1=NC(=O)c1cccc(Br)c1	Sm TGR inh 2.2µM (no result: AmpC no deterg)
CCCOc1ccc(N2C(=O)CC(SCCc3nc4ccccc4[nH]3)C2=O)cc1 (stereo not drawn)	none
COc1ccc(NC(=O)CC2C(=O)N(c3ccc(F)cc3)C(=O)N2Cc2ccc3c(c2)OCO3)cc1 (stereo not drawn)	none (no result: AmpC no deterg)
C=Cc1ccc(Cn2c(C)c(CNCCc3ccc(OCC)cc3)c(C(=O)O)c2C)cc1	none (no result: AmpC no deterg)
O=C(CSc1nnc(SCc2ccccc2)s1)N/N=C/C=C\c1ccco1	Sm TGR inh 32µM
CSc1cccc(NC(=O)c2ccc3c(c2)c(C)c(C)n3Cc2ccc(F)cc2)c1	none (no result: AmpC no deterg)
O=C(CN1C(=O)CN=C(c2ccccc2)c2ccccc21)NCc1ccco1	Sm TGR inh 40µM
O=C(Nc1nnc(-c2ccco2)s1)C1CC1	Sm TGR inh 45µM, AmpC inh detg inconclusive
O=C(Cn1c(SCCOc2ccc(Cl)cc2)nc2ccccc21)N1CCCCC1	none (no result: AmpC no deterg)
CC1CN(C(=O)/C=C/c2ccc([N+](=O)[O-])s2)CC(C)O1 (stereo not drawn)	Sm TGR inh 20µM, AmpC inh detg inconclusive
COc1ccc(CCNC(=O)CCc2cn(Cc3ccc(C)cc3)c3ccccc23)c(OC)c1OC	none (no result: AmpC no deterg)
CN(C)CCNC(=O)c1ccc2nc(Cc3ccccc3)oc2c1	none (no result: AmpC no deterg)
COc1cccc(/C=N/NC(=O)c2cc(-c3cccn3C)n[nH]2)c1	AmpC no deterg 12.6µM
COc1ccc2[nH]c(=O)c(CN(Cc3nnnn3Cc3ccccc3)CC3CCCO3)cc2c1 (stereo not drawn)	none
Cc1ccc2[nH]c(=O)c(CN(CCCN3CCOCC3)C(=O)NC3CCCCC3)cc2c1	Sm TGR inh 100µM, AmpC inh detg inconclusive
CC(C)CCNC(=O)c1cnc2sc(N3CCCCC3)nn2c1=O	none (no result: AmpC no deterg)
Cn1c(=O)c2c(SCc3ccccc3)nc(-c3ccco3)nc2n(C)c1=O	none
COc1ccc(CCNC(=O)CS(=O)Cc2nc(-c3cccs3)oc2C)cc1OC (stereo not drawn)	Sm TGR inh 22µM
O=C(O)c1ccc(NC2=C(Cl)C(=O)c3ccccc3C2=O)cc1	Sm TGR inh inconclusive
Nc1ccc(Nc2ccccc2)c(Cl)c1	Sm TGR inh 11µM
O=C(C1CC1)N(Cc1ccco1)c1nc(-c2ccccc2)cs1	Sm TGR inh 32µM
CCC(O)c1nc2ccccc2n1Cc1cccc(Cl)c1 (stereo not drawn)	none (no result: AmpC no deterg)
Cc1cc(C)cc(NC(=O)C(Cc2ccccc2)NS(=O)(=O)c2ccc3c(c2)CCC(=O)N3)c1 (stereo not drawn)	none (no result: AmpC no deterg)
COc1ccc(NC(=O)Cn2c(=O)n(Cc3ccccc3)c(=O)c3oc4ccccc4c32)cc1Cl	none (no result: AmpC no deterg)
COc1ccc(N=C2NC(=O)/C(=C\C=C\c3ccccc3)S2)cc1	none
Cc1cc(Cl)ccc1NC(=O)CCS(=O)(=O)c1cc2c(cc1C)NC(=O)CO2	none (no result: AmpC no deterg)
COc1ccc(CCNC(=S)Nc2ccc(OC)cc2)cc1	none
Cc1ccc(C(=O)O)cc1NC(=S)NC(=O)c1ccc(-c2ccccc2)cc1	Sm TGR inh inconclusive
Cc1cc(-c2ccc(S(=O)(=O)Nc3ccc(Br)c(C)c3)s2)on1	none (no result: AmpC no deterg)
Cc1ccc(CSc2ncc(Cl)c(C(=O)Nc3nnc(C)s3)n2)cc1	none (no result: AmpC no deterg)
COc1ccc(-c2ccc(CCC(=O)O)o2)cc1	Sm TGR inh 2.8µM
O=C1C(Cl)=C(NCCc2ccccc2)C(=O)N1CCc1ccccc1	none
CCN(CC)S(=O)(=O)c1cc(-c2ccc(=O)n(C(C)C(=O)Nc3cccc(C#N)c3)n2)ccc1C (stereo not drawn)	none (no result: AmpC no deterg)
Cc1ccccc1Cn1cnc2nc3c(cc2c1=O)CC(C)CC3 (stereo not drawn)	none (no result: AmpC no deterg)
CCOC(=O)c1c(NC(C)=O)sc2c(O)cccc12	none
Cc1ccccc1Cn1cc(S(=O)(=O)c2ccc(F)cc2)c(=O)c2cc3c(cc21)OCO3	none (no result: AmpC no deterg)
COc1ccc(-c2cc(OC(=O)c3cccc(Cl)c3)c3c(C)oc(C)c3c(=O)c2)cc1	Sm TGR inh 22µM (no result: AmpC no deterg)
CCOC(=O)c1ccc(NC(=O)C2=C(C)Nc3nc(SCc4ccc(Cl)cc4)nn3C2c2ccc(OC)cc2)cc1 (stereo not drawn)	none (no result: AmpC no deterg)
CCC(=O)NC(=S)Nc1ccc(S(=O)(=O)NC2CCCCC2)cc1	Sm TGR inh inconclusive, AmpC no deterg 13µM
COc1ccc(NC(=O)Cn2c(=O)oc3cc(S(=O)(=O)NCc4ccccc4)ccc32)c(OC)c1	none (no result: AmpC no deterg)
COc1ccc(N/C=C2\CCOC2=O)cc1	none
Cc1nc(S(=O)(=O)c2ccc(Cl)cc2)c(N(C)C)o1	Sm TGR inh 10µM
CCn1cc(C(=O)NCc2ccc(C)cc2)c(=O)c2cc(S(=O)(=O)N3CCCCCC3)ccc21	none (no result: AmpC no deterg)
COCCN1C(=O)N(c2cccc(OC)c2)C(=O)C1CC(=O)Nc1ccccc1 (stereo not drawn)	none (no result: AmpC no deterg)
CN(C)CCNc1oc(COc2cccc(Cl)c2)nc1C#N	Sm TGR inh 35µM
CCOc1ccccc1NC(=O)c1cc2c(=O)[nH]c3ccccc3c2s1	none (no result: AmpC no deterg)
COc1cc(-c2ccno2)ccc1S(=O)(=O)N1CCN(c2ccc(F)cc2)CC1	none (no result: AmpC no deterg)
Cc1ccc(C)c(N2CCN(C(=O)Cn3ncc4c(=O)oc5ccccc5c43)CC2)c1	Sm TGR inh 8.9µM (no result: AmpC no deterg)
O=C(NCc1ccco1)C1CC(=O)N(CCc2ccccc2)C1 (stereo not drawn)	none
Cc1cc(C)n(CCO)c(=O)n1	AmpC inh detg inconclusive
CCOc1ccc(CCNC(=O)CCS(=O)(=O)c2ccc(Br)cc2)cc1OCC	none
O=C(CCN1Cc2ccccc2C1)c1ccc2c(c1)OCCO2	Sm TGR inh 0.89µM
COc1ccccc1-n1cnc2cc(C(=O)NCCCN3CCOCC3)ccc21	none
CCOc1ccc(NC(=O)C2C3CCC4C(CCC32)C4(Cl)Cl)cc1 (stereo not drawn)	Sm TGR inh inconclusive
COc1ccc2oc(=O)c(C(=O)Nc3cccc(C(C)=O)c3)cc2c1	none
COC(=O)c1cccc(NC(=S)Nc2ccc(Cl)c(Cl)c2)c1	Sm TGR inh 22µM
Cc1ccc(NC(=S)Nc2cccc3cnccc23)cc1	Sm TGR inh 45µM
CCC(Cc1ccccc1)NC(=O)CCc1ccccc1 (stereo not drawn)	none
